ChEMBL document CHEMBL3433997, “St. Jude Leishmania screening dataset” (2016)

How the values were obtained:
Format in all cases: functional
[1] = molecular target: Solute carrier family 2, facilitated glucose transporter member 1 (Homo sapiens) (UniProt P11166); assay: ST_JUDE_LEISH: Cytotoxicity at 2uM final concentration against transgenic Leishmania Mexicana promastigotes LmGLUT1 that are glucose transport deficient and complemented with the human glucose transporter GLUT1. Activity is measured by DNA content using SYBR green in vitro
[2] = molecular target: Hexose transporter 1 (Plasmodium falciparum) (UniProt O97467); assay: ST_JUDE_LEISH: Cytotoxicity at 2uM final concentration against transgenic Leishmania Mexicana promastigotes LmPfHT that are glucose transport deficient and complemented with the Plasmodium falciparum hexose transporter. Activity is measured by DNA content using SYBR green in vitro
[3] = molecular target: Glucose transporter (Leishmania mexicana) (UniProt O61059); assay: ST_JUDE_LEISH: Cytotoxicity at 2uM final concentration against transgenic Leishmania Mexicana promastigotes LmGT2 that are glucose transport deficient and complemented with the L. Mexicana glucose transporter 2. Activity is measured by DNA content using SYBR green in vitro

Sequence of Solute carrier family 2, facilitated glucose transporter member 1 (Homo sapiens) (P11166 whole entry): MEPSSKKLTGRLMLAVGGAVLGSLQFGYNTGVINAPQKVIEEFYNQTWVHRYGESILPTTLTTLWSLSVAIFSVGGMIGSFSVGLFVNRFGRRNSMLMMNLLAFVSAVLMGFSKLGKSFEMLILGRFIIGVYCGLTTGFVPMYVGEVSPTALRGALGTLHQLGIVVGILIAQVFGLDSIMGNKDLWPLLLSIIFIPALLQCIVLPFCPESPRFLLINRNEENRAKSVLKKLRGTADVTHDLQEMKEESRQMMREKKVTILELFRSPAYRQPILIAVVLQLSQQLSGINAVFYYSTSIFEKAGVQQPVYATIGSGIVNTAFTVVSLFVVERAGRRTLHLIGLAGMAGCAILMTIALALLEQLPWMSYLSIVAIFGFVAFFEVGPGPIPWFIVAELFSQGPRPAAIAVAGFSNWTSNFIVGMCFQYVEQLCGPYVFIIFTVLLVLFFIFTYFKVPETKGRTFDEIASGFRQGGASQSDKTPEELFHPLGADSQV

Row | Structure (SMILES) | inhibition [1] | inhibition [2] | inhibition [3]
1 | CCN(CC)CCN(Cc1ccc(-c2ccc(C#N)cc2)cc1)C(=O)Cn1c(CCc2cccc(F)c2F)nc(=O)c2ccccc21 | 2.37% | 0.54% | 3%
2 | CC(C)N1CCN(C(=O)c2ccc(CNCCCN3CCN(c4cccc(Cl)c4Cl)CC3)o2)CC1 | -2.44% | -1.41% | -1.3%
3 | O=C(Cc1ccc[n+]([O-])c1)Nc1cccc(-c2cccc(-c3nc4cc(C(F)(F)F)ccc4[nH]3)c2)c1 | 2.28% | -0.06% | 5.03%
4 | CC(Cc1ccc(OCc2ccccc2)cc1)Nc1nc(O)c2ccccc2n1 (stereo not drawn) | 2.96% | 1.33% | 3.22%
5 | COc1ccc2[nH]ccc(=NN=Cc3ccc(Cl)cc3)c2c1 | 1.86% | 3.19% | 0.32%
6 | CC(C)CN1C(=O)C(c2ccc(F)c(F)c2)=C(O)C1c1ccccc1 (stereo not drawn) | 1.97% | 4.04% | -7.87%
7 | C[C@@]12C[C@@H](Nc3nc(NCCc4ccc(O)cc4)nc(N4CCNCC4)n3)C[C@@H](C1)c1cccc(Cl)c1O2 | -1.38% | -1.84% | 2.14%
8 | CC(C)N1CCC(NCc2ccc(-c3ccc(Cl)cc3)cc2)CC1 | 11.6% | 13.6% | 10.2%
9 | Cc1ncc([N+](=O)[O-])n1CCOC(=O)NC(NCC1COc2ccccc2O1)C(Cl)(Cl)Cl (stereo not drawn) | 2.63% | 2.63% | 2.19%
10 | Oc1ccc(CCNCc2ccc(OCc3ccccc3)c(OCc3ccccc3)c2)cc1 | 75% | 76.6% | 68.5%
11 | COCCN(C(=O)Cc1cccs1)C(C(=O)NCc1ccc(OC)cc1)c1ccc(C(C)C)cc1 (stereo not drawn) | 2.96% | -3.02% | -0.76%
12 | COc1cc(CN=C(S)NN=C(C)c2ccccn2)cc(OC)c1OC | 5.41% | 1.2% | 2.59%
13 | Cn1cccc1CCNCc1ccc(-c2cccc(-c3nc4cc(F)ccc4[nH]3)c2)cc1 | 3.65% | 3.24% | 3.01%
14 | COc1cc(Cc2cnc(N)nc2N)cc(OCCn2ccccc2=O)c1OC | 2.42% | 2.33% | 1.46%
15 | CS(=O)(=O)c1ccc(-c2cnc(N)c(-c3cccc(CO)c3)c2)cc1 | 3.95% | 3.16% | 4.32%
16 | c1ccc(C23NC(=Nc4nc5ccccc5[nH]4)NC2(c2ccccc2)NC(=Nc2nc4ccccc4[nH]2)N3)cc1 (stereo not drawn) | 3.64% | 3.18% | 5.58%
17 | CC(C)C1C(O)=C(c2ccc3ccccc3c2)C(=O)N1Cc1ccsc1 (stereo not drawn) | 4.27% | 5.59% | 2.54%
18 | N#Cc1ccc2c(c1)CCN(CCC1CCC(NC(=O)c3cc4ccc(Cl)cc4[nH]3)CC1)C2 (stereo not drawn) | 1.73% | -0.22% | -0.76%
19 | Oc1ccc(CCNCCCCCCNCCc2ccc(Cl)c3ccccc23)cc1O | -0.26% | -2.07% | -2.9%

Row | Structure (SMILES) | inhibition [1] | inhibition [2] | inhibition [3]
20 | COc1ccc(S(=O)(=O)N2CCCc3ccc(Br)cc32)cc1N1CCN(C(=O)C(Cl)(Cl)Cl)CC1 | 2.54% | 2.99% | 1.28%
21 | COCCNCc1ccc(-c2ccc(CNC3CCN(Cc4ccccc4)CC3)cc2)cc1 | 0.78% | 2.82% | 5.2%
22 | O=C(N/C=N/c1cc([N+](=O)[O-])c(-c2ccncc2)n1-c1ccccc1)c1cccc(O)c1 | 0.21% | 0.41% | 0.38%
23 | COc1cc(Br)ccc1N1CCN(CCCCNC(=O)c2ccc(NC(=O)c3ccc(Cl)cc3)cc2)CC1 | 2.1% | 2.33% | 1.5%
24 | FC(F)(F)c1ccc2[nH]c(-c3cccc(-c4cccc(CNCCN5CCNCC5)c4)c3)nc2c1 | -0.06% | 3.11% | 1.99%
25 | CC1(CCCCN2CCC(Cc3ccccc3)CC2)C(=O)Nc2ccccc21 (stereo not drawn) | 6.25% | 5.65% | 4.71%
26 | O=C(Nc1cccc(-c2ccc(-c3nc4ccccc4[nH]3)cc2)c1)c1csnn1 | 1.19% | 1.58% | 0.69%
27 | CC(C)C(C(=O)Nc1ccc(S(=O)(=O)N(C)C)cc1)c1ccc(Cl)cc1 (stereo not drawn) | -2.78% | -3.31% | 0.19%
28 | CCNc1cc(C(=O)N[C@@H](Cc2ccccc2Cl)[C@H](O)CNC2CCCCC2)cc(N2CCCCS2(=O)=O)c1 | 0.03% | 0.45% | -2.07%
29 | Cc1cccc2nc(-c3ccc(-c4ccc(NC(=O)Nc5ccc(Cl)c(Cl)c5)cc4)s3)[nH]c12 | 1.5% | 1.27% | -6.86%
30 | COc1cc2nccc(Nc3ccc(Oc4ccccc4)cc3)c2cc1OC | 3.01% | 9.3% | 4.02%
31 | Cc1cccc2nc(-c3cccc(-c4ccc(CN5CCCC5CN)cc4)c3)[nH]c12 (stereo not drawn) | 1.85% | 0.15% | 0.68%
32 | Cc1cc(O)c(CNC2CCCCC2)cc1C | 1.17% | 1.33% | 2.92%
33 | CN(C)c1nc2cc(-n3cnc4cc(-c5ccc(Cl)cc5)sc4c3=O)ccc2n1CCCN1CCCCC1 | 9.33% | 10.8% | 5.06%
34 | FC(F)(F)c1ccc2[nH]ccc(=NN=Cc3ccccc3Cl)c2c1 | 2.85% | 1.66% | 1.62%
35 | CCCN1CCN(Cc2ccc(C(=O)Nc3ccc(Cl)cc3)cc2)CC1 | 5.31% | 4.24% | 4.34%
36 | COc1cc(Nc2nccc(-c3c(-c4cccc(NC(=O)c5c(F)cccc5F)c4)nn4ncccc34)n2)cc(OC)c1OC | 12.1% | 16.6% | 6.39%
37 | Cc1ccc(-c2noc(COc3ccccc3C(=O)NC3CCCC3)n2)cc1 | 3.88% | 6.24% | 6.15%
38 | Cc1c(-c2cccc(C(C)(C)NCCCN3CCCCC3)c2)cnc(N)c1C | -0.39% | -0.25% | 0.62%

Row | Structure (SMILES) | inhibition [1] | inhibition [2] | inhibition [3]
39 | COc1cccc(-n2ncc3c(N/N=C/c4ccc(CN(C)CCN(C)C)cc4)ncnc32)c1 | 10.7% | 10.3% | 7.16%
40 | CC(C)(C)c1ccc2[nH]c(-c3ccc(C(=O)NCCCc4ccccc4)cc3)nc2c1 | 2.42% | 2.97% | -0.47%
41 | Cc1cccc2nc(-c3ccc(-c4cccc(CNCc5cnn(-c6ccccc6)n5)c4)s3)[nH]c12 | 3.52% | 2.05% | 1.93%
42 | CS(=O)(=O)c1ccc(CNCc2ccc(-c3ccc(-c4nc5cc(C(F)(F)F)ccc5[nH]4)cc3)cc2)cc1 | 2.96% | 1.96% | 2.3%
43 | CC(C)CCn1c(Sc2ccc(C#N)c([N+](=O)[O-])c2)nnc1-c1ccc(Cl)cc1 | 10.1% | 9.73% | 4.99%
44 | COc1ccc(C(=O)NCC(C)(C)c2nc(-c3ccc(Cl)c(O)c3)c(-c3ccncc3)[nH]2)cc1OCCN(C(C)C)C(C)C | -1.11% | -0.86% | -1.98%
45 | CC(C)C[C@H](NC(=O)c1cccc(F)c1)C(=O)N[C@H](/C=N/NC(=O)c1ccccc1)CCc1ccccc1 | -1.39% | 3.32% | 0.18%
46 | CN1CCC[C@H]1COc1ccc(CN2CC[C@H](NC(=O)c3ccc(Cl)c(Cl)c3)C2)c2ccccc12 | 9.64% | 8.86% | 6.54%
47 | COc1cc(NC(=O)c2sc(-c3ccc(Cl)cc3)cc2NC(=O)N2CCCC2)ccc1OCCN1CCCC1 | 2.35% | 3.29% | 1.4%
48 | Cc1cccc2nc(-c3ccc(-c4cccc(NC(=O)Nc5ccc(F)c(F)c5F)c4)cc3)[nH]c12 | 2.29% | 3.05% | 0.59%
49 | CCc1nnc2sc(-c3cccc(NC(=O)c4ccc(C)c([N+](=O)[O-])c4)c3)nn12 | 7.69% | 3.97% | 2.48%
50 | COc1cccc2c(NCc3ccccc3)nc(NCCCN3CCCCC3C)nc12 (stereo not drawn) | 67.7% | 50.8% | 13.1%
51 | c1ccc(CN2CCC(NCc3cccc(-c4cncc5ccccc45)c3)CC2)cc1 | 9.44% | 7.7% | 8.64%
52 | Cc1cccc2nc(-c3cccc(-c4ccc(NC(=O)c5cccnc5)cc4)c3)[nH]c12 | 3.18% | 4.09% | 2.31%
53 | Cc1ccc(N2C(N)=NC(N)=NC2(C)C)cc1 | 2.52% | 2.98% | 2.39%
54 | COc1ccc(Oc2ccccc2CNCC2CCN(CC3CCCCC3)CC2)cc1 | 6.31% | -1.98% | 2.13%
55 | C#CCNC(=O)c1ccc(-c2ccnc(Nc3cccc(CCCN4CCOCC4)c3)n2)s1 | 37.4% | 37.9% | 27.2%
56 | CC[C@H](NC(=O)c1ccc(NC(=O)OC(C)(C)C)cc1)C(=O)N[C@@H](CO)C(=O)NCCCCc1ccccc1 | 1.96% | 1.3% | -0.11%
